# Results filed as inconclusive are left out. The source made the active and inactive calls. Calls follow the shape of the dose curve; as a rule, active = well fitted curve in the direction sought with a large enough effect; inconclusive = small, poorly fitted or top-dose-only effect, or effect the other way, or another doubt; inactive = no such curve, though single readings can be large or run the other way.
# Assay: qHTS Assay for Identifying a Potential Treatment of Ataxia-Telangiectasia: Secondary assay (no NCS) SAR for Probe
# Description: NIH Chemical Genomics Center [NCGC] NIH Molecular Libraries Probe Centers Network [MLPCN] MLPCN Grant: MH089030-01 Assay Submitter (PI): Wei Zheng and Yosef Shiloh Ataxia-telangiectasia (A-T) is a devastating and progressive disease for which, there is no cure. Although A-T is a multisystem disease, it is stereotyped characterized by its neurological symptoms such as truncal ataxia, due to cerebellar cortical degeneration of the Purkinje and granule cells. Other symptoms of A-T are telangiectasias (dilated blood vessels), primary immunodeficiency, marked sensitivity to ionizing radiation (IR), chromosomal instability and predisposition to cancer. The underlying genetic cause of A-T is null mutations in the ATM (A-T mutated) gene. ATM is a nuclear serine/threonine kinase that functions as a master regulator of the cellular responses to double strand breaks (DSBs) in the DNA. Upon activation by DSBs, ATM phosphorylates a plethora of downstream targets, including KAP-1 on Ser82452. […] To screen for small molecules that will compensate for the loss of ATM in cells derived from A-T patients, we monitored KAP-1 phosphorylation as a readout for ATM-like activity using an AlphaLISA assay. […]
# qHTS Assay Protocol: Step,Parameter,Value,Description 1. […] Readout, EnVision, EnVision plate reader. […] EnVision protocol for 1536-well AlphaScreen read (30ms excitation, 100ms read), about 10 min/plate.
structure (smiles),measurement,value
CC(=O)c1c(O)c(C)c(O)c(Cc2c(O)c3c(c(C(=O)/C=C/c4ccccc4)c2O)OC(C)(C)C=C3)c1O,outcome,inactive

# From PubChem BioAssay AID504361 (National Center for Advancing Translational Sciences (NCATS), 2011)
